Assay outcomes (PubChem)
AHR act = AHR activators, primary screen, cell-based, luminescence, luciferase reporter, human. Aryl hydrocarbon receptor (Homo sapiens), P35869. AHR-responsive luciferase reporter cells. activation, % at 5 µM. 320,000 compounds, 2.5% hits. AID 2796, 2010; in the data active means activation above about 47%
Efflux pump inh = inhibitors of Candida efflux pumps in yeast, primary screen, S. cerevisiae, Nile Red, multiplex; S. cerevisiae Candida pump triplex; inhibition, % at 10 µM; 330,000 compounds, 0.44% hits;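 active means plate passing quality check with inhibition over a set limit, or well fluorescence over plate mean plus 4 SD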;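 further: Nile Red retained in pooled yeast measured as flow cytometry median fluorescence; higher means more Nile Red kept so more efflux inhibition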
Bfl-1 A1 inh = caspase 3/7 activation in MEF A1-2A-BIM cells, primary screen, A1 inhibitor project, cell-based, luminescence, HTS. Caspase-Glo 3/7 luminescence, 3 h; percent of clofoctol response, vehicle zero. caspase activation, % (test concentration not listed). 330,000 compounds, 0.066% hits;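 active means over half of replicate activation scores above 10%, or exactly half above 10 with the replicate mean above 10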
ALR inh = inhibitors of human ALR sulfhydryl oxidase, primary screen, biochemical, H2O2 detection, HRP-luminol luminescence, single point. inhibition, % (test concentration not listed). AID 485317, 2010. FAD-linked sulfhydryl oxidase ALR (Homo sapiens), P55789. purified ALR, DTT oxidation. 290,000 compounds, 3.8% hits;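 active means mean replicate inhibition above about 79%, with every replicate also reaching it, limit read from the data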
Target sequence (P55789 whole entry, looked up): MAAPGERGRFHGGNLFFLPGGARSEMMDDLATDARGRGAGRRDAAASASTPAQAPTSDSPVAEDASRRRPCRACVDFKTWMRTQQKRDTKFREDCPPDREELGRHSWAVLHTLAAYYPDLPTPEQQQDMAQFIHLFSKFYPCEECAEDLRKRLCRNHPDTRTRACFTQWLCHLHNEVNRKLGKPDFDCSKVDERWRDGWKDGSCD
Mot1-301 SUMO = yeast Mot1-301 growth rescue at high temperature, primary screen, SUMOylation pathway inhibitor project, S. cerevisiae, ATP luminescence, 38.5C; growth rescue, % at 18.8 µM; S. cerevisiae Mot1-301 growth rescue; percent above DMSO median, 100 means doubled; 320,000 compounds, 1% hits;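 active means every valid replicate shows activation above 250% relative to neutral control wells; inactive means the rest, any valid replicate at or below 250%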
VLA-4 inh = inhibition in human VLA-4 binding assay, primary screen, VLA-4 allosteric modulator project, MLPCN library, flow cytometry, VLA-4 expressing cells. inhibition, % (about 7 µM as worked out from the volumes in the protocol). 330,000 compounds, 0.2% hits. AID 2557, 2010. ligand binding flow cytometry. Integrin alpha-4 (Homo sapiens), P13612; in the data active means inhibition above about 50%
Mot1 SUMO dose = growth restoration of Mot1-301 yeast on galactose, dose response, SUMO pathway inhibitor project, whole organism, S. cerevisiae, ATP luminescence, cherry-picked samples; shares compounds with Mot1-301 SUMO; S. cerevisiae Mot1-301 galactose growth, 24 h; -100 = growth of slx-deleted rescue strain; growth activity, percent, % at 42 µM; 2,300 tested, under 10 active; AID 493004, 2010;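 active means Signal drops as the depositor expects, and the fitted half-maximal dose is no more than ten times the top valid tested dose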;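 further: more negative values mean stronger growth rescue toward the control strain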
A number is an active result; – = inactive; · = no result given; + = active, no number; ! = a repeat was not active. In the library only some 7.2% were active in any assay of this set; here they are far more common.

SMILES | AHR act | Efflux pump inh | Bfl-1 A1 inh | ALR inh | Mot1-301 SUMO | VLA-4 inh | Mot1 SUMO dose
CCCCn1c(SCC(=O)NC2CCS(=O)(=O)C2)nc2cc(S(N)(=O)=O)ccc21 (stereo not given) | – | – | – | – | – | – | ·
CSc1ccc(S(=O)(=O)NCCCOC(C)C)cc1 | – | – | – | – | – | – | ·
CCOC(=O)CSc1cc(C)nc(NC(C)=O)n1 | – | – | – | – | – | – | ·
NC(=O)NC(=O)CSc1nc(C2CCCCC2)n(-c2ccccc2)n1 | – | – | – | – | 685 | – | –
O=C(CSc1nnnn1-c1cccc2c1CCCC2)NC1CCCC1 | – | – | – | – | – | – | ·
CCCCCCSc1ccc(-c2nc3ccccn3c2NCCCC)cc1 | – | – | – | – | – | – | ·
N#Cc1ccc(CN2CCN(C(=O)CCNS(=O)(=O)c3ccc(F)c(Cl)c3)CC2)cc1 | – | – | – | – | – | – | ·
CC(C)(C)n1nnnc1C(c1ccc(Cl)cc1)N(Cc1cccnc1)Cc1ccco1 (stereo not given) | – | – | – | – | 436.7 | – | –
CCc1ccc(OCC(=O)OCC(=O)NCCNC(=O)COC(=O)COc2ccc(CC)cc2)cc1 | – | – | – | – | – | – | ·
CN(CCOc1ccc(-c2ccn(S(=O)(=O)c3cccc4ccccc34)n2)cc1)c1ccccn1 | – | – | – | – | 642.7 | – | –
Cc1nn(CC(N)=O)c(=O)c2ccccc12 | – | – | – | – | 481.5 | – | –
Cc1ccc(N=C2C(=O)Nc3ccccc32)cc1 | – | – | – | – | – | – | ·
CCOC(=O)C1CCN(CC(O)COc2ccc(C(C)(C)CC)cc2)CC1 (stereo not given) | – | – | – | – | – | – | ·
CCN1C(=O)C(=O)N(CC(=O)N(C)CC(=O)Nc2ccccc2C(F)(F)F)C1=O | – | – | – | – | – | – | ·
CCOc1cc(N2CCOCC2)c(OCC)cc1NC(=O)COC(=O)c1cccc2ccccc12 | – | – | – | – | – | – | ·
Cc1cc([N+](=O)[O-])ccc1NC(=O)CSc1nccc(=O)[nH]1 | – | – | – | – | 378 | – | –
Cn1ncc2nnn(-c3ccccc3)c(=O)c21 | – | – | – | – | – | – | ·
CS(=O)(=O)N(CC(=O)Nc1ccccc1C(=O)N1CCCC1)c1ccc2c(c1)OCO2 | – | – | – | – | 822 | – | –
O=C(NNC(=O)c1cccc2ccccc12)c1ccccc1O | – | – | – | – | – | – | ·
Cc1nc(C)c(-c2csc(Nc3ccc(C(=O)O)c(O)c3)n2)s1 | · | – | – | – | – | – | ·
CC(C)c1ccc(NC2CCCN(C(=O)c3ccnc(Cl)c3)C2)cc1 (stereo not given) | – | – | – | – | – | – | ·
CC(C)(C)NC(=O)NC(=O)CN1CCN(S(=O)(=O)c2ccc3c(c2)OCCO3)CC1 | – | – | – | · | 988 | – | –
CCN(CC)C(=O)Cn1cc(S(=O)(=O)CC(=O)Nc2ccc(C(N)=O)cc2)c2ccccc21 | – | – | – | – | – | – | ·
CNC(=O)NNC(=O)c1csc(-c2ccc(C(F)(F)F)cc2Cl)n1 | – | – | – | – | 381 | – | –
CCN(CC)CCCn1c(=S)[nH]c2ccc(Cl)cc2c1=O | – | – | – | – | 631 | – | –
SMILES | AHR act | Efflux pump inh | Bfl-1 A1 inh | ALR inh | Mot1-301 SUMO | VLA-4 inh | Mot1 SUMO dose
CCn1c(SCC(=O)Nc2ccc(NC(=O)c3ccco3)cc2)nnc1-c1cccs1 | – | – | – | – | + | – | –
COc1ccc(NS(=O)(=O)c2c(F)cc(F)c(Cl)c2F)cc1S(=O)(=O)N1CCCCC1 | – | – | – | – | – | – | ·
Fc1cccc(/C=N/Nc2nc3ccccc3[nH]2)c1 | – | – | – | – | – | – | ·
COCC(C)NC(=O)c1cc(-c2cccc(OC)c2)on1 (stereo not given) | – | – | – | – | – | – | ·
Cc1cc(S(=O)(=O)NCCCN2CCOCC2)c(C)cc1Cl | · | – | – | – | – | – | ·
CCN(CC)C(=O)Cn1cc(S(=O)(=O)CC(=O)NCCc2ccc(OC)c(OC)c2)c2ccccc21 | – | – | – | – | 383.6 | – | –
C[C@H](CO)N1C[C@H](C)[C@@H](CN(C)S(=O)(=O)c2cccs2)Oc2ccc(NC(=O)Nc3ccc4c(c3)OCO4)cc2C1=O | – | – | – | – | – | – | ·
CCn1nc(C)c(/C=N/NC(=O)c2ccoc2C)c1C | – | – | – | – | – | – | ·
Cc1ccc(OCc2nc(C#N)c(NCc3ccc4c(c3)OCO4)o2)cc1 | – | – | – | – | – | – | ·
Nc1ccccc1C(=O)N1CCCC1 | – | – | – | – | – | – | ·
CC(N=C(NC#N)Nc1ccncc1)C(C)(C)C (stereo not given) | – | – | – | – | 798! | – | –
O=C(NCCc1csc(-c2cccnc2)n1)c1ccccc1 | – | – | – | – | – | – | ·
O=C(Nc1ccc(OC(F)(F)F)cc1)c1ccc2ccccc2n1 | 47 | – | – | – | 645 | – | –
Cc1cc(C)cc(NC(=O)CS(=O)(=O)c2ccccc2)c1 | – | – | – | – | 368 | – | –
Cc1cc(C)c(NC(=O)CCN2CCN(Cc3ccccc3)CC2)c(C)c1 | – | – | – | – | 465 | – | –
COc1cc2c(cc1OC)CN(S(=O)(=O)c1cccc(F)c1)CC2 | – | – | – | – | + | – | –
CCOc1cccc2sc(N(CCCN(C)C)C(=O)c3ccc(S(=O)(=O)N4CCc5ccccc5C4)cc3)nc12 | – | – | – | – | – | – | ·
COc1ccc(-c2cc(=O)c3cc(O)ccc3o2)cc1 | – | – | – | – | 554 | – | –
CCn1c(SCC(=O)OC)nnc1-c1ccncc1 | – | – | – | – | 825.5 | – | –
COc1cc(C(=O)NCc2nnc(SCC(=O)Nc3c(C)cc(C)cc3C)o2)cc(OC)c1OC | – | – | – | – | – | – | ·
COc1cc(OC)c2c(C)cc(=O)oc2c1C(CCN1CCOCC1)c1ccc(N(C)C)cc1 (stereo not given) | – | · | – | · | – | · | ·
COc1ccc(S(=O)(=O)NC(C)C(=O)NCc2ccccn2)cc1Cl (stereo not given) | – | – | – | – | 386 | – | –
Cc1cccnc1NC(=S)NC(=O)/C=C/c1ccco1 | – | – | – | – | – | – | ·
CCN(CC)S(=O)(=O)c1cccc(C(=O)NCCc2ccccc2)c1 | – | – | – | – | – | – | ·
